This is part of a sample that, as a whole, favours compounds with a hit. Of some 83,000 tested, about 20% had one in any assay.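 48-hour exposure, single concentration, 96-well plates; percent growth endpoint where 0 means no net growth. Active: below 10.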 Unmarked numbers belong to inactive results. Calls of active or inactive are those of the source.
System: HL-60(TB) leukemia
Assay: NCI-60 one-dose screen, 48 h (100 = growth as untreated, 0 = no growth, -100 = all killed)
Conditions: 10 µM unless noted

| Compound | growth |
| --- | --- |
| CN(C)c1ccc(-c2ccc(-c3ccc(C(=N)N)cc3)s2)cc1 | 14.4% |
| CCOC(=O)c1cc(C(=O)c2ccc(O)c(O)c2)n2ccc(-c3ccn4c(C(=O)c5ccc(O)c(O)c5)cc(C(=O)OCC)c4c3)cc12 | 73.8% |
| COc1cc(CSc2nc3ccc(Cl)cc3c(=O)n2-c2ccccc2)cc(OC)c1OC | 90.8% |
| COc1cc2nc(-c3ccc(-c4nn[nH]n4)cc3)[nH]c(=O)c2cc1OC | 93.8% |
| CCCCCC/C=C\CCCCCCCCCc1cc(O)cc(OC)c1O | -44.7% (active) |
| NC1C(N)C(N)C1N (stereo not given) | 93.8% |
| C#CCOc1cc(/C=N/Nc2nc(-c3ccc(OC)cc3)cs2)ccc1O | 97.6% |
| CCOC(=O)N1CCC(N=C2CSc3nnc(-c4cc(C(F)(F)F)cc(C(F)(F)F)c4)n3N2)CC1 | -40.7% (active) |
| COc1cc2cc(Oc3ccc(NC(=O)c4ccccc4)cc3)c(C)nc2cc1OC | 100% |
| NS(=O)(=O)c1ccc(C(=O)N=Nc2c(O)[nH]c3ccc(Cl)cc23)cc1 | 102% |
| CNC(=O)N/N=C/c1ccc([N+](=O)[O-])o1 | 66.4% |
| COc1ccc2c(c1)CCc1[nH]nc(-c3cc(OC)c(OC)c(OC)c3)c1-2 | -20.4% (active) |
| COc1cc2nccc(Oc3ccc(NC(=O)C4(C(=O)Nc5c(F)cc(F)cc5F)CC4)cc3)c2cc1Oc1ccc(N)cn1 | 38.3% |
| COc1ccc(/C=C/C=C\C(=O)c2ccc(-n3ccnc3)cc2)cc1 | 66.9% |
| O=C(Nc1cccc(C(=O)N2CCc3ccc(Cl)cc32)c1)c1ccco1 | 1.39% (active) |
| Cc1cc(C(C)(C)C)cc(C)c1CC1=NCCN1 | 102% |
| CNC(=O)c1cccc(Cn2nc(C)c(NC(=O)c3ccc(COc4ccc(C(F)(F)F)cc4C)cc3)c2C)n1 | 36.7% |
| O=C(c1ccc(OCCN2CCCCC2)cc1)c1c(-c2ccc(O)cc2)sc2cc(O)ccc12 | 76.8% |
| Cc1[nH]c(C2CC(c3ccc(C(F)(F)F)c(F)c3)=NN2C)c(C)c1C(=O)NCC(F)(F)F (stereo not given) | 97.1% |
| NC(CO)(CO)c1ccccc1 | 119% |

| Compound | growth |
| --- | --- |
| COc1ccc(-c2nnc(NC(=O)CN3CCN(c4cc5c(cc4F)c(=O)c(C(=O)O)cn5C4CC4)CC3)s2)cc1OC | 111% |
| COc1cc(/C=C/c2cc(/C=C/c3ccc(O)c(OC)c3)n(C(=O)Nc3ccc(C)cc3C)n2)ccc1O | -30.4% (active) |
| CCOC(=O)c1c(C)nc2ccccc2c1/C=C/c1cccs1 | 87.3% |
| COC(=O)/C(Br)=C/c1c[nH]c2ccc(Br)cc12 | 67.9% |
| Nc1n[nH]c2ccc([C@@H]3Nc4ccc5cn[nH]c5c4[C@H]4C5CCC(C5)[C@@H]34)cc12 (stereo not given in full) | -29.2% (active) |
| NC1(N)C=CC2=C(C=C1)C1(N)C3=C(C=CC(N)(N)C=C3)N2C2(N)C3=C(C=CC(N)(N)C=C3)N1C1=C2C=CC(N)(N)C=C1 | -2.73% (active) |
| CN1CCC(CNc2cc(C3(C(=O)Nc4cc(C(=O)Nc5ccc(Cl)c(C(F)(F)F)c5)ccc4F)CC3)ncn2)CC1 | -7.85% (active) |
| N#CSCc1ccc(CSC#N)c(Cl)c1 | 23% |
| C=CCNc1nc(O)c(/C=C2\C=Nc3ncccc32)s1 | -14.5% (active) |
| CCN1C(=O)N(CC)C2Nn3c(s/c(=C\c4cccc(F)c4)c3=O)=NC21 (stereo not given) | 38.6% |
| COc1ccc(-c2[nH]ncc2-c2cc3c(c(OC)c2)OCC(=O)N3)cc1 | 11.3% |
| CCOC(=O)c1c(C)c2c(n1C)CSc1cc(S(=O)(=O)c3ccccc3)c(=O)[nH]c1-2 | 25% [100 µM] |
| CCCCCCCCCCCCCCCCN(C(C)c1ccccc1)S(=O)(=O)c1ccc(OC)c(N)c1 (stereo not given) | 98.2% |
| CSc1ccc(N=C=C(c2ccccc2)c2ccccc2)cc1 | 79.8% |
| CCOC(=O)CN1CCC(C(=O)OCC)CC1 | 116% |
| C[C@]12CC[C@@H]3c4ccc(O)c([N+](=O)[O-])c4CC[C@H]3[C@@H]1CC[C@@H]2NS(=O)(=O)c1cccc(Br)c1 | -5.66% (active) |
| CCc1nn2c(-c3ccc(Cl)cc3C)c(-c3cc(OC)c(OC)c(OC)c3)nc2s1 | 73.6% |
| CN(C)C(=O)OCc1ccc2c(Cl)cc(Cl)c(O)c2n1 | 18.8% |
| O=C(Nc1ccc(Nc2ccncc2)cc1)c1ccc([N+](=O)[O-])cc1 | -75.2% (active) |
| CN1CCN(c2nc(-c3ccncc3)nc3sc4c(c23)CCCCCC4)CC1 | 88.3% |
